Test results taken from PubChem BioAssay AID1159580 (chemical genetic matrix, 2015).
Screen size: about 5,500 compounds; about 2,000 (36%) were called active. Inconclusive results (about 18%) are left out. Rule as the data show it: active = normalized growth mostly below about 0.91 (no sharp cut-off); inconclusive = no clear call, values can overlap the other calls; inactive = mostly above about 0.92. The list shows a part of the results.

Experiment: chemical genetic growth profiling, strain panel (AID 1159580);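 also: tested at 20 µM; growth read once vehicle control cultures reached saturation at 30 °C; 1 = growth at the plate median or of vehicle wells; lower values mean less growth of the strain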
Settings: S. cerevisiae deletion strains, growth OD

Measured: normalized growth

COC(=O)/C=C/C(C)=C/C=C/C(C)=C/C=C/C=C(C)/C=C/C=C(C)/C=C/C(=O)O
inactive: locus YJR043C, strain POL32, stronger effect = lower value 1.03 | locus YJR066W, strain TOR1, stronger effect = lower value 0.898 | locus YJR075W, strain HOC1, stronger effect = lower value 1.04 | locus YKL009W, strain mrt4, stronger effect = lower value 0.996 | locus YKL068W, stronger effect = lower value 1.01 | locus YKL085W, strain MDH1 (second series), stronger effect = lower value 0.989 | locus YKL085W, strain MDH1, stronger effect = lower value 0.989 | locus YKL160W, strain elf1, stronger effect = lower value 1.02 | locus YKL190W, strain CNB1, stronger effect = lower value 1.01 | locus YKR001C, strain vps1, stronger effect = lower value 1.01 | locus YKR026C, strain gcn3, stronger effect = lower value 1.02 | locus YKR091W, strain srl3, stronger effect = lower value 1.02 | locus YLL001W, strain dnm1, stronger effect = lower value 1.02 | locus YLL026W, stronger effect = lower value 1.02 | locus YLL041C, strain sdh2, stronger effect = lower value 1.02 | locus YLR027C, strain aat2, stronger effect = lower value 1.02 | locus YLR039C, strain RIC1, stronger effect = lower value 1.08 | locus YLR058C, strain SHM2, stronger effect = lower value 1.01 | locus YLR102C, strain apc9, stronger effect = lower value 0.988 | locus YLR221C, strain rsa3, stronger effect = lower value 1.02 | locus YLR258W, strain gsy2, stronger effect = lower value 1.02 | locus YLR262C, strain YPT6 (second series), stronger effect = lower value 1.06 | locus YLR262C, strain YPT6, stronger effect = lower value 1.04 | locus YLR268W, strain sec22, stronger effect = lower value 1.02 | locus YLR320W, strain mms22, stronger effect = lower value 1.04 | locus YLR330W, strain CHS5, stronger effect = lower value 1.02 | locus YLR342W, strain FKS1 (second series), stronger effect = lower value 1.01 | locus YLR342W, strain FKS1, stronger effect = lower value 1.03 | locus YLR357W, strain rsc2, stronger effect = lower value 1.02 | locus YLR370C, strain arc18, stronger effect = lower value 1.02 | locus YLR371W, strain rom2, stronger effect = lower value 0.988 | locus YLR384C, strain iki3, stronger effect = lower value 1.02 | locus YLR418C, strain cdc73, stronger effect = lower value 1.01 | locus YML016C, strain PPZ1, stronger effect = lower value 1.02 | locus YML032C, strain rad52, stronger effect = lower value 0.982 | locus YML120C, strain ndi1, stronger effect = lower value 1.02 | locus YML124C, strain tub3, stronger effect = lower value 0.996 | locus YMR058W, strain fet3, stronger effect = lower value 1.03 | locus YMR078C, strain ctf18, stronger effect = lower value 0.993 | locus YMR125W, strain sto1, stronger effect = lower value 1.01 | locus YMR129W, stronger effect = lower value 1.02 | locus YMR205C, strain PFK2, stronger effect = lower value 1.03 | locus YMR223W, strain ubp8, stronger effect = lower value 1.01 | locus YMR231W, strain pep5, stronger effect = lower value 1.01 | locus YMR263W, strain SAP30, stronger effect = lower value 1.02 | locus YMR307W, strain GAS1, stronger effect = lower value 1.04 | locus YNL067W, strain RPL9B, stronger effect = lower value 1.02 | locus YNL071W, strain lat1, stronger effect = lower value 1.02 | locus YNL128W, strain TEP1, stronger effect = lower value 1.01 | locus YNL183C, strain NPR1, stronger effect = lower value 0.908 | locus YNL209W, strain ssb2, stronger effect = lower value 1.02 | locus YNL233W, strain BNI4, stronger effect = lower value 1.03 | locus YNL248C, strain rpa49, stronger effect = lower value 1.01 | locus YNL250W, strain rad50, stronger effect = lower value 0.986 | locus YNL271C, strain bni1, stronger effect = lower value 0.998 | locus YNL298W, strain CLA4, stronger effect = lower value 0.991 | locus YNL307C, strain MCK1, stronger effect = lower value 1 | locus YNL322C, strain KRE1 (second series), stronger effect = lower value 1.02 | locus YNL322C, strain KRE1, stronger effect = lower value 1.01 | locus YNR049C, strain mso1, stronger effect = lower value 1.02 | locus YNR052C, strain pop2, stronger effect = lower value 0.998 | locus YOL006C, strain TOP1, stronger effect = lower value 1.11 | locus YOL012C, strain htz1 1.19 | locus YOL147C, strain pex11, stronger effect = lower value 0.996 | locus YOR001W, strain rrp6, stronger effect = lower value 1.02 | locus YOR061W, strain CKA2, stronger effect = lower value 1.02 | locus YOR069W, strain VPS5, stronger effect = lower value 1.01 | locus YOR070C, strain gyp1, stronger effect = lower value 1.02 | locus YOR080W, strain dia2, stronger effect = lower value 1.02 | locus YOR083W, strain WHI5, stronger effect = lower value 1.01 | locus YOR106W, strain vam3, stronger effect = lower value 1.02 | locus YOR136W, strain idh2, stronger effect = lower value 1 | locus YOR144C, strain elg1, stronger effect = lower value 1 | locus YOR184W, strain ser1, stronger effect = lower value 1.01 | locus YOR231W, strain MKK1, stronger effect = lower value 0.901 | locus YOR265W, strain rbl2, stronger effect = lower value 1.02 | locus YOR270C, strain vph1, stronger effect = lower value 0.954 | locus YOR290C, strain snf2, stronger effect = lower value 1.02 | locus YOR316C, strain cot1, stronger effect = lower value 0.989 | locus YPL051W, strain arl3, stronger effect = lower value 1.02 | locus YPL078C, strain atp4, stronger effect = lower value 1.02 | locus YPL106C, strain sse1, stronger effect = lower value 1.05 | locus YPL240C, strain hsp82, stronger effect = lower value 1.03 | locus YPL256C, strain CLN2, stronger effect = lower value 0.894 | locus YPR119W, strain clb2, stronger effect = lower value 1 | locus YPR141C, strain kar3, stronger effect = lower value 0.995 | locus YPR163C, strain tif3, stronger effect = lower value 1 | locus YPR167C, strain met16, stronger effect = lower value 0.996 | strain wtn01, stronger effect = lower value 1.01
active: locus YLR113W, strain HOG1, stronger effect = lower value 0.844
